PubChem BioAssay AID651800 (The Scripps Research Institute Molecular Screening Center, 2012)
In all, about 360,000 compounds went through this assay and about 1,300 (0.36%) were called active. The sample holds actives, similar compounds and a random draw of the others, so the mix is not that of the screen. Unmarked numbers belong to inactive results. Cut-off read from the data, not from the text of the source: active = inhibition above about 19%; inactive = the rest.

Tested on: T-cell receptor (TCR)
Assay: small molecules blocking TCR binding to CD3 – biochemical, fluorescence, TAMRA-labeled TCR probe, primary screen (AID 651800);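 note: recombinant mutant TCR 2C K166C tagged with TAMRA read by polarization; 0% = receptor in buffer alone and 100% = receptor with positive control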
Settings: at 9.4 µM, hits give high values

Row | SMILES | inhibition
1 | COc1ccccc1CCC(=O)NNC(=O)c1ccncc1 | 1.16%
2 | O=C(CCN1C(=O)c2ccccc2C1=O)NNC(=O)c1ccc(Cl)cc1Cl | -3.56%
3 | O=C(Nc1cccc(-c2nc3ccccc3[nH]2)c1)c1ccc(C(=O)Nc2cccc(-c3nc4ccccc4[nH]3)c2)cc1 | 26.7% (active)
4 | COc1ccccc1N(CC(=O)Nc1c(C)n(C)n(-c2ccccc2)c1=O)S(=O)(=O)c1ccccc1 | 3.09%
5 | CN(C)C(=O)N1CCN(C(=O)[C@@H](Cc2ccccc2)NC(=O)[C@H]2O[C@@H](n3ccc(N)nc3=O)[C@H](O)[C@@H]2O)CC1 | -1.88%
6 | COC(=O)[C@]12C[C@H](CC(=O)NCCCCc3ccccc3)C(=O)N(Cc3ccc4c(c3)OCO4)C1=C[C@H](C(C)(C)C)O[C@@H]2C | -0.56%
7 | COC(=O)[C@]12C[C@H](CC(=O)N3CCN(C(=O)C4CC4)CC3)C(=O)N(Cc3ccc4c(c3)OCO4)C1=C[C@H](C(C)(C)C)O[C@@H]2C | 3.03%
8 | COc1ccc(NS(=O)(=O)c2cc(NC(=O)c3ccc(S(=O)(=O)N(C)C)cc3)ccc2N2CCOCC2)cc1 | 1.69%
9 | C=CC1=CCN(S(=O)(=O)C(C)(C)C)[C@@H]1CCO | 5.24%
10 | COc1cc(OC)cc(-c2c(-c3ccc(F)cc3)c3cc(-c4ccc5cc[nH]c5c4)ccc3n2C)c1 | -1.04%
11 | NS(=O)(=O)c1ccc(NC(=O)COC(=O)c2c3c(nc4ccccc24)/C(=C\c2ccc4c(c2)OCO4)CCC3)cc1 | 50.3% (active)
12 | CNC(=S)NNC(=O)c1oc2nc(-c3ccccc3)cc(-c3ccco3)c2c1N | 59.3% (active)
13 | C=CCN=C1NC(c2cccc(C(F)(F)F)c2)C(C(=O)OC)=C(C)N1C (stereo not drawn) | -6.24%
14 | COCCNC(=S)N(C)[C@H]1C[C@H]2c3[nH]c4ccccc4c3CCN2C[C@H]1[C@H](C)O | 10.3%
15 | NC(=O)c1ncn([C@@H]2O[C@H](C(=O)O)[C@@H](O)[C@H]2O)n1 | 6.54%
16 | O=C(NCC(O)c1nc2ccccc2[nH]1)c1ccc(Br)cc1 (stereo not drawn) | 4.63%
17 | Cc1cccc(NS(=O)(=O)c2cccc(C(=O)NNC(=O)c3ccccc3O)c2)c1 | 16.2%
18 | Cc1cc(C)c(NC(=O)CN2C(=O)NC(Cc3ccccc3)C2=O)c(C)c1 (stereo not drawn) | -1.72%
19 | Cc1cc(OC(=O)NCCc2ccc(F)cc2)ccc1F | 1.4%
20 | CCn1c(=S)[nH]c2cc(S(=O)(=O)N3CCOCC3)ccc21 | 1.36%
21 | Cc1ncc(CO)c(/C=N/NC(=O)c2cccc(S(=O)(=O)N3CCCC3)c2)c1O | 27.1% (active)
22 | COc1ccccc1C(CNC(=O)c1ccc(C)c(S(=O)(=O)N2CCCCC2)c1)N(C)C (stereo not drawn) | -9.01%
23 | CN(NC(=O)c1ccccc1F)c1nc(C(F)(F)F)nc2ccccc12 | 27.9% (active)
24 | O=S(=O)(O)c1cc2onnc2c2ccccc12 | 28.6% (active)
25 | COc1ccc(C2=CN(Cc3ccccc3)C(c3ccc(OC)cc3)CC2=O)cc1 (stereo not drawn) | -0.11%
26 | CC[C@H](NC(=O)[C@H](Cc1ccccc1)NC(=O)[C@H]1O[C@@H](n2cnc3c(=O)[nH]c(N)nc32)[C@H](O)[C@@H]1O)c1ccccc1 | 1.67%
27 | CCCCOCC1CN(CCCC)S(=O)(=O)c2c(Oc3ccc(F)cc3)cccc2O1 (stereo not drawn) | 0.77%

Row | SMILES | inhibition
28 | CC1CCN(C(=O)c2ncn3c2C(=O)N[C@@H](C)C3)CC1 | 3.49%
29 | Cc1ccc(C)c(NC(=O)CN(C)C(=O)COc2ccc3ccccc3c2)c1 | -2.17%
30 | CCCCNc1cccc2c1S(=O)(=O)N[C@@H](C)CO2 | 2.35%
31 | CC(=O)N1c2ccccc2N(Cc2ccc([N+](=O)[O-])cc2)C(=O)C1(C)C | -3%
32 | COc1ccc(NS(=O)(=O)c2cc(NC(=O)/C=C/c3cc(OC)c(OC)c(OC)c3)ccc2N2CCCCC2)cc1 | 22.8% (active)
33 | CCCCn1c(=S)[nH]c2cc(S(=O)(=O)N3CCCCC3)ccc21 | 1.03%
34 | O=C1Nc2ccccc2C1=NN=Cc1ccco1 | 4.85%
35 | Nc1[nH]c(C(=O)c2ccc(Br)cc2)c(-c2ccc3c(c2)OCO3)c1C(=O)NCCc1c[nH]c2ccccc12 | -5.65%
36 | O=C(C(=O)N1CCC(CNC(=O)c2cccnc2Cl)CC1)c1cccs1 | 0.67%
37 | O=C(NCc1ccccc1)[C@@H]1CCCN1C(=O)[C@@H](NS(=O)(=O)c1ccc(F)cc1F)C1CCCCC1 | -7.08%
38 | COC(=O)c1cc2c(c3c4cc(F)ccc4n(S(=O)(=O)c4ccccc4)c13)C(=O)N(Cc1ccccc1OC)C2 | 2.91%
39 | O=C1C(Cc2ccc(O)cc2)NC(=S)N1Cc1ccccc1 (stereo not drawn) | 25.9% (active)
40 | Cc1ccc(-c2nn(-c3ccccc3)cc2C(=O)Nc2cccc(S(=O)(=O)N3CCOCC3)c2)cc1 | 2.85%
41 | Cc1ccccc1C(=O)NNC(=O)CN1C(=O)c2ccccc2C1=O | -5.72%
42 | Cc1cc(NCCc2c[nH]c3ccccc23)ccc1Oc1cccnc1 | -1.7%
43 | CC(C)(C)c1ccc(S(=O)(=O)NCC2CCN(C(=O)C(=O)c3cc4ccccc4o3)CC2)cc1 | -7.28%
44 | Cc1cc(C(=O)CCC(=O)NNC(=O)c2ccccc2O)c(C)s1 | 25.6% (active)
45 | COc1cccc2cc(C(N)=O)/c(=N\NC(=O)c3ccccc3)oc12 | 6.06%
46 | COc1cc2ccc(C(C)=O)c(O)c2cc1OC | -7.1%
47 | CC[C@H](C)[C@H]1CNC(=O)C(=O)N1CC1CCN(CCc2ccc(OC)c(OC)c2)CC1 | 4.26%
48 | CCc1c(-c2ccccc2OC)ncn1CCc1ccccc1OC | 7.58%
49 | CC1=CC(C)(C)NC(=S)N1NC(=O)c1ccccc1Cl | -4.79%
50 | CC(C)(C)C(=O)Nc1ccc(C(=O)N/N=C/c2ccccc2OC(=O)c2ccc(Cl)cc2Cl)cc1 | 33.2% (active)
51 | Oc1ccc(/C=N/N(Cc2ccccc2)c2ccccc2)cc1 | 7.05%
52 | O=C(Nc1ccccc1)c1cc2ccccc2[nH]1 | -3.23%
53 | CSc1nc(N(C)NC(=O)c2cccc(C)c2)c2ccccc2n1 | -2.67%
